Measured values: PubChem BioAssay (Tox21)
Results filed as inconclusive are left out. The source made the active and inactive calls. Unless noted, calls come from the whole dose curve; as a rule, active = well fitted curve in the direction sought with a large enough effect in the repeat runs; inconclusive = weak or mixed curves; inactive = no such curve, though single readings can be large; an effect the other way counts as inactive or inconclusive.

Tests used:
[1] = qHTS assay to identify small molecule antagonists of the estrogen related receptor (ERR) signaling pathway from Tox21 library - cell viability counter screen (AID 1224834); note: nearly all actives have a fitted effect of over 30% in size
Summary of the method: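 CellTiter-Fluor fluorescence measured; ERR cells; 17.5 h compound incubation at 37 C; 30 min reagent step.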

[2] = biological target: Luciferin 4-monooxygenase (Photinus pyralis) (UniProt P08659); assay: qHTS assay to identify small molecule inhibitors of firefly luciferase (AID 1224835); note: nearly all actives have a fitted effect of over 25% in size
Chain of Luciferin 4-monooxygenase (Photinus pyralis) (P08659 whole entry, looked up): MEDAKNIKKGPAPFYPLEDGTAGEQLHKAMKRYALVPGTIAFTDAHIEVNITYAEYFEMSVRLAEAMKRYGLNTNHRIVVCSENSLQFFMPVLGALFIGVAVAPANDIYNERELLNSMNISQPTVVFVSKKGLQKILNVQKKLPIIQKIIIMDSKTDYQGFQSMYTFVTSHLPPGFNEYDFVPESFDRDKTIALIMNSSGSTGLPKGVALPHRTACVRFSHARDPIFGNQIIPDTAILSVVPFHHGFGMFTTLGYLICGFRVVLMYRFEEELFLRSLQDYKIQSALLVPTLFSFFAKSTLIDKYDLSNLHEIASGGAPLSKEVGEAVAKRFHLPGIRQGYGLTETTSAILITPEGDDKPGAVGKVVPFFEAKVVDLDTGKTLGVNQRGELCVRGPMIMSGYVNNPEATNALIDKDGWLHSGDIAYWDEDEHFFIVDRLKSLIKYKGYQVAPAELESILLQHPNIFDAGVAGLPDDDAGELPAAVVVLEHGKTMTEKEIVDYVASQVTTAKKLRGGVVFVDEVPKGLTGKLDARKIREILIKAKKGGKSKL
Summary of the method: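 Biochemical qHTS: compounds run as interplate titrations against purified firefly enzyme, with D-luciferin and ATP each at its KM concentration. Light output recorded by CCD imaging.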

[3] = qHTS assay to identify small molecule antagonists of the constitutive androstane receptor (CAR) signaling pathway - cell viability counter screen (AID 1224837); note: nearly all actives have a fitted effect of over 45% in size
Summary of the method: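 Using CellTiter-Fluor, viability is scored in HepG2 cells stably carrying hCAR and a 2.2kb CYP2B6 reporter after 23 hr compound exposure across 15 concentrations, with CITCO present at 50 nM.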

[4] = biological target: Nuclear receptor subfamily 1 group I member 3 (Homo sapiens) (UniProt Q14994); assay: qHTS assay to identify small molecule antagonists of the constitutive androstane receptor (CAR) signaling pathway (AID 1224838);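 note: HepG2 cells stably expressing hCAR with CYP2B6 luciferase reporter stimulated by CITCO; nearly all actives have a fitted effect of over 40% in size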
Chain of Nuclear receptor subfamily 1 group I member 3 (Homo sapiens) (Q14994 whole entry, looked up): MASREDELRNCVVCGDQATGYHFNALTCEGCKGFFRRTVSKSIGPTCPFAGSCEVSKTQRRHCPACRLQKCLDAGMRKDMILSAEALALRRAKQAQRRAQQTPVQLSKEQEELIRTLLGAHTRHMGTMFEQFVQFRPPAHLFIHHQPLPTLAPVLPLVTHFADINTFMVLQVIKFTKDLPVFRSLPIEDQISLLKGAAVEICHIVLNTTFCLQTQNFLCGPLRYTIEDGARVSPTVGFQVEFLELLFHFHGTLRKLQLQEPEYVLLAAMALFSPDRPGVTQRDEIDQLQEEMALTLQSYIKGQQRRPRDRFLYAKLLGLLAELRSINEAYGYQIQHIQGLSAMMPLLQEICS
Summary of the method: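 Reporter luminescence was quantified after 24 h exposure of hCAR/CYP2B6-2.2kb double-stable HepG2 cells to compounds at 15 concentrations in the presence of 50 nM CITCO final.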

[5] = qHTS assay to identify small molecule antagonists of the estrogen related receptor signaling pathway with the pleiotropic PPARgamma coactivator (PGC) from Tox21 10K library - cell viability counter screen (AID 1224840; active = well fitted cell-killing curve with a large enough effect in the repeat runs, not every such curve was filed as active; note: nearly all actives have a fitted effect of over 40% in size)
Summary of the method: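 Here the PGC/ERR cells serve as a cytotoxicity control: they are exposed to compounds for 17.5 hours at 37 C, and live-cell signal is quantified using CellTiter-Fluor fluorescence.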

[6] = biological target: Thyrotropin receptor (Homo sapiens) (UniProt P16473); assay: qHTS assay to identify small molecule agonists of the thyroid stimulating hormone receptor (TSHR) signaling pathway (AID 1224843; calls by dose curve; note: nearly all actives have a fitted effect of over 45% in size)
Chain of Thyrotropin receptor (Homo sapiens) (P16473 whole entry, looked up): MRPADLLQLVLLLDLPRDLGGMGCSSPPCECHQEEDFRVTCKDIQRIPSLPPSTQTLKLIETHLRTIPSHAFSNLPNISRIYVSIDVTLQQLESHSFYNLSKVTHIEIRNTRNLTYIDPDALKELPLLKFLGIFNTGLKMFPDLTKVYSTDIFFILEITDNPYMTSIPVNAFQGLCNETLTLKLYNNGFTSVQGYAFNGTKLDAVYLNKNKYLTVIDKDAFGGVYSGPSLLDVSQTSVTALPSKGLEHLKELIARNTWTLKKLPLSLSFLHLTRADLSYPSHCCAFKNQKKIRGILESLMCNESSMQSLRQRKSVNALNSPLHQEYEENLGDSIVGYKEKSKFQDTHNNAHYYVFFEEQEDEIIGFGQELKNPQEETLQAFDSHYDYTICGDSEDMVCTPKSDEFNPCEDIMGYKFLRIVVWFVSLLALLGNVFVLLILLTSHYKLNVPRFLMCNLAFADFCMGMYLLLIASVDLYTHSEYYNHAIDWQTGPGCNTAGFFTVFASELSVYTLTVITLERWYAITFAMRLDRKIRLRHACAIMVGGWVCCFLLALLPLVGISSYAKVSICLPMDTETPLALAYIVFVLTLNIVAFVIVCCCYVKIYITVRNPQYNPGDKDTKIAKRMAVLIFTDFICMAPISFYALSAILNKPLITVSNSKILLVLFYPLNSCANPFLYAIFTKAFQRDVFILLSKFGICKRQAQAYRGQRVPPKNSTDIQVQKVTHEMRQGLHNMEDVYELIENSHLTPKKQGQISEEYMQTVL
Summary of the method: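 Steps: seed 800 TSHR-HEK293 cells per well; add test compound and hold 30 min at ambient temperature; dispense cAMP-d2 then anti-cAMP cryptate; incubate 1 h at ambient; measure fluorescence intensity.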

[7] = qHTS assay to identify small molecule agonists of the hypoxia (HIF-1) signaling pathway - cell viability counter screen (AID 1224844; calls by dose curve; note: nearly all actives have a fitted effect of over 50% in size)
Summary of the method: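 Multiplexed with the HRE beta-lactamase assay, this viability read used CellTiter-Glo luminescence (30 min, RT) on HRE-bla ME-180 cells treated 17 hrs with compounds in 0.5% dialyzed FBS medium.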

[8] = qHTS assay to identify small molecule agonists of H2AX (AID 1224845; active = well fitted activation curve with a large enough effect in the signal ratio in the repeat runs, not every such curve was filed as active; the % refers to the signal ratio)
Summary of the method: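 Wild-type CHO-K1 cells, plated overnight, exposed 3hr at 37C to 15 concentrations (0.76% DMSO final). Lysed, then HTRF anti-pH2AX (S139) cryptate and anti-H2AX-d2 antibodies, 24 hr room temperature; 665/620 nm emission read.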

[9] = qHTS assay to identify small molecule agonists of H2AX - cell viability counter screen (AID 1224847; calls by dose curve; note: top concentration of the series differs between compounds; nearly all actives have a fitted effect of over 30% in size)
Summary of the method: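 Cytotoxicity counter screen in wild-type CHO-K1 cells: a 3 hr compound treatment at 37C across 15 concentrations, followed by CellTiter-Glo luminescence to gauge viable cells.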

[10] = qHTS RealTime-Glo MT Cell Viability Assay in HepG2 cells - 24 hour (AID 1224867); note: nearly all actives have a fitted effect of over 50% in size
Summary of the method: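 Viability was tracked continuously by NanoLuc luminescence from prosubstrate reduced by living HepG2 cells, at successive time points over 40 h of compound exposure. Cells with reagent were preincubated 5 h at 37 °C before compound addition.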

[11] = qHTS RealTime-Glo MT Cell Viability Assay in HEK293 cells - 32 hour (AID 1224868); note: top concentration of the series differs between compounds; nearly all actives have a fitted effect of over 50% in size
Summary of the method: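 Viability tracked continuously by luminescence as live cells reduce a prosubstrate for NanoLuc; HEK293 cells preincubated 5 h, compound-treated at 37 C, and read at 0, 8, 16, 24, 32 and 40 h.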

[12] = A CellTox Green Cytotoxicity Assay to monitor cytotoxicity in HEK293 cells - 0 hour (AID 1224869); note: nearly all actives have a fitted effect of over 50% in size
Summary of the method: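 Seeding of HEK293 cells together with cytotoxicity dye preceded a 5 h incubation at 37 C/5% CO2. Test compounds in DMSO were then added and fluorescence monitored across 40 h.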

[13] = qHTS RealTime-Glo MT Cell Viability Assay in HepG2 cells - 40 hour (AID 1224870); note: nearly all actives have a fitted effect of over 50% in size
Summary of the method: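 HepG2 cells (600/well) mixed with RealTime-Glo MT reagent, settled 5 h at 37 C/5% CO2 before compound addition. Nonlytic NanoLuc luminescence from viable-cell prosubstrate reduction read repeatedly during 40 h treatment at 37 C.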

[14] = biological target: Nuclear receptor subfamily 1 group I member 3 (Homo sapiens) (UniProt Q14994); assay: qHTS assay to identify small molecule agonists of the constitutive androstane receptor (CAR) signaling pathway (AID 1224839);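 note: HepG2 cells stably carrying human CAR and a CYP2B6 luciferase reporter; nearly all actives have a fitted effect of over 15% in size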
Summary of the method: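 Cells were plated and incubated 4 hrs, then dosed with compounds at 15 concentrations. PK11195 was added to 0.75 uM final. After 24 hrs at 37 C, luciferase luminescence was measured.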

[15] = qHTS assay to identify small molecule agonists of the hypoxia (HIF-1) signaling pathway (AID 1224846; active = well fitted activation curve with a large enough effect in the signal ratio in the repeat runs, not every such curve was filed as active; the % refers to the signal ratio)
Summary of the method: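 Hypoxia-pathway activation was scored as increased beta-lactamase from an HRE-controlled reporter in ME-180 cells; plated at 2,000 cells per well with 0.5% dialyzed FBS, they were exposed 17 hrs to compounds and then given CCF4-AM.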

[16] = qHTS assay to identify small molecule agonists of the constitutive androstane receptor (CAR) signaling pathway - cell viability counter screen (AID 1224836); note: nearly all actives have a fitted effect of over 45% in size
Summary of the method: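 Cells were seeded and incubated 4 hrs. Compounds were added across 15 concentrations together with PK11195 at 0.75 uM final. Plates were incubated 23 hrs at 37 C. CellTiter-Fluor was added and fluorescence measured.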

[17] = qHTS assay to identify small molecule antagonists of the estrogen related receptor signaling pathway with the pleiotropic PPARgamma coactivator (PGC) from Tox21 10K library (AID 1224841; call rule not given here)
Summary of the method: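 Each well held 2,000 PGC/ERR cells, pre-incubated six hours (37 C, 5% CO2). Test substances in DMSO were added by pin tool and left for 18 h at 37 C before luciferase detection by One-Glo.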

[18] = qHTS assay to identify small molecule agonists of the estrogen related receptor signaling pathway with the pleiotropic PPARgamma coactivator (PGC) from Tox21 10K library (AID 1224842); note: nearly all actives have a fitted effect of over 15% in size
Summary of the method: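 PGC/ERR reporter cell line, 2,000 cells per well, incubated 6 h at 37 C before 23 nL compound in DMSO was added. After 18 h at 37 C, One-Glo luminescence read following 30 min at room temperature.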

[19] = qHTS assay to identify small molecule antagonists of the estrogen related receptor (ERR) signaling pathway from Tox21 library (AID 1224848); note: nearly all actives have a fitted effect of over 50% in size
Summary of the method: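 Luminescent reporter read-out (ONE-Glo) from NTP's ERR cell line after 18 h treatment at 37 C with DMSO-dissolved Tox21 compounds; cells pre-plated 6 h beforehand at 2,000 per well.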

[20] = qHTS assay to identify small molecule agonists of the estrogen related receptor (ERR) signaling pathway from Tox21 library (AID 1224849; calls by dose curve; note: nearly all actives have a fitted effect of over 15% in size); conditions: ERR reporter cell line, ONE-Glo luciferase, 18 h; at 92.4 µM (top of the series) unless noted
Summary of the method: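 Six hours post-seeding at 37 C/5% CO2, ERR cells receive DMSO-solubilised compounds; after 18 h at 37 C, ONE-Glo reagent is applied and luminescence recorded.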
% is set by controls: 0 for no effect and ±100 for the full control effect.

COC(=O)C1=CCCN(C)C1
inactive: Potency [1] | Potency [2] | Potency [3] | Potency [4] | Potency [5] | Potency [6] | Potency [7] | Potency [8] | Potency [9] | Potency [10] | Potency [11] | Potency [12] | Potency [13]

O=C(NCO)NCO
inactive: Potency [1] | Potency [2] | Potency [3] | Potency [4] | Potency [14] | Potency [5] | Potency [6] | Potency [7] | Potency [8] | outcome [15] | Potency [9] | Potency [10] | Potency [11] | Potency [12] | Potency [13]

C=CC1CC=CCC1 (stereo not given)
inactive: Potency [1] | Potency [2] | Potency [3] | Potency [4] | Potency [14] | Potency [5] | Potency [6] | Potency [7] | Potency [8] | outcome [15] | Potency [9] | Potency [10] | Potency [11] | Potency [12] | Potency [13]

CCN(Cc1ccc(Cl)nc1)/C(=C/[N+](=O)[O-])NC
inactive: Potency [1] | Potency [2] | Potency [3] | Potency [4] | Potency [14] | Potency [5] | Potency [6] | Potency [8] | outcome [15] | Potency [9] | Potency [10] | Potency [11] | Potency [12] | Potency [13]

CCSC(=O)N(CC)C1CCCCC1
inactive: Potency [1] | Potency [2] | Potency [16] | Potency [5] | Potency [6] | Potency [8] | outcome [15] | Potency [9] | Potency [10] | Potency [11] | Potency [12] | Potency [13]

CC(C(O)c1ccccc1)N(C)C/C=C/c1ccccc1 (stereo not given)
inactive: Potency [1] | Potency [2] | Potency [3] | Potency [4] | Potency [14] | Potency [5] | Potency [6] | Potency [8] | outcome [15] | Potency [10] | Potency [12] | Potency [13]

CCCCOP(=O)(O)OCCCC
inactive: Potency [1] | Potency [2] | Potency [16] | Potency [5] | Potency [6] | Potency [7] | outcome [15] | Potency [10] | Potency [11] | Potency [12] | Potency [13]

CC(C(=O)c1ccccc1)N(C)C (stereo not given)
inactive: Potency [1] | Potency [2] | Potency [3] | Potency [5] | Potency [7] | Potency [8] | outcome [15] | Potency [9] | Potency [10] | Potency [11] | Potency [12] | Potency [13]

Cc1coc2c1CCC(C)C2 (stereo not given)
inactive: Potency [1] | Potency [2] | Potency [3] | Potency [4] | Potency [5] | Potency [6] | Potency [7] | Potency [8] | outcome [15] | Potency [9] | Potency [10] | Potency [11] | Potency [12] | Potency [13]

ClCCCN1CCN(c2cccc(Cl)c2)CC1
inactive: Potency [1] | Potency [2] | Potency [3] | Potency [4] | Potency [5] | Potency [17] | outcome [18] | Potency [6] | Potency [7] | Potency [8] | outcome [15] | Potency [9] | Potency [19] | activity change, positive = activation [20] -4.21% [at 42.5 µM] | Potency [10] | Potency [11] | Potency [12] | Potency [13]

N#CC(O)c1ccccc1 (stereo not given)
inactive: Potency [1] | Potency [2] | Potency [3] | Potency [4] | Potency [14] | Potency [5] | Potency [6] | Potency [7] | Potency [8] | outcome [15] | Potency [9] | Potency [10] | Potency [11] | Potency [12] | Potency [13]

C[C@@H]1CN(C2CCC(C#N)(c3ccc(F)cc3)CC2)CC[C@]1(C(=O)O)c1ccccc1 (stereo not given in full)
inactive: Potency [1] | Potency [2] | Potency [3] | Potency [4] | Potency [14] | Potency [5] | Potency [17] | outcome [18] | Potency [6] | Potency [7] | Potency [8] | Potency [9] | Potency [19] | activity change, positive = activation [20] 0.0799% [at 42.5 µM] | Potency [11] | Potency [12] | Potency [13]

NC(=S)C(N)=S
inactive: Potency [1] | Potency [2] | Potency [3] | Potency [4] | Potency [14] | Potency [5] | outcome [18] | Potency [7] | Potency [8] | outcome [15] | Potency [9] | activity change, positive = activation [20] -20.6% | Potency [11] | Potency [12] | Potency [13]

OC(Cn1cncn1)(c1ccc(F)cc1)c1ccccc1F (stereo not given)
inactive: Potency [1] | Potency [2] | Potency [3] | Potency [5] | Potency [6] | Potency [7] | Potency [8] | outcome [15] | Potency [10] | Potency [11] | Potency [12] | Potency [13]

ClC(Br)Br
inactive: Potency [1] | Potency [2] | Potency [3] | Potency [4] | Potency [14] | Potency [5] | Potency [17] | outcome [18] | Potency [6] | Potency [7] | Potency [8] | outcome [15] | Potency [9] | Potency [19] | activity change, positive = activation [20] 1.41% | Potency [10] | Potency [11] | Potency [12] | Potency [13]

COc1cccc(C(=O)NN(C(=O)c2cc(C)cc(C)c2)C(C)(C)C)c1C
inactive: Potency [2] | Potency [4] | Potency [14] | Potency [5] | Potency [17] | outcome [18] | Potency [6] | Potency [7] | Potency [8] | outcome [15] | Potency [9] | activity change, positive = activation [20] -24.8% | Potency [11] | Potency [12] | Potency [13]

C[N+](C)=CCl
inactive: Potency [1] | Potency [2] | Potency [5] | Potency [6] | Potency [8] | outcome [15] | Potency [9] | Potency [10] | Potency [11] | Potency [12] | Potency [13]
